# Measured values as given in publication PMC7862700, “An all-to-all approach to the identification of sequence-specific readers for epigenetic DNA modifications on cytosine”.
# Legend:
# Assay in all cases: DAPPL (digital affinity profiling via proximity ligation, sequencing); 10 mM Tris-HCl pH 7.5, 50 mM NaCl, 1 mM DTT, 4% glycerol, room temperature, 30 min; GST-TFs on glutathione beads, 16-mer random dsDNA library, 0.1% formaldehyde crosslink after washing; high values mean tight binding
# FLI1 = target: T1, FLI1 (Homo sapiens, UniProt Q01543 1-452); conditions: protein: recombinant; tags: N-terminal GST; dsDNA, one strand shown
# T1 sequence: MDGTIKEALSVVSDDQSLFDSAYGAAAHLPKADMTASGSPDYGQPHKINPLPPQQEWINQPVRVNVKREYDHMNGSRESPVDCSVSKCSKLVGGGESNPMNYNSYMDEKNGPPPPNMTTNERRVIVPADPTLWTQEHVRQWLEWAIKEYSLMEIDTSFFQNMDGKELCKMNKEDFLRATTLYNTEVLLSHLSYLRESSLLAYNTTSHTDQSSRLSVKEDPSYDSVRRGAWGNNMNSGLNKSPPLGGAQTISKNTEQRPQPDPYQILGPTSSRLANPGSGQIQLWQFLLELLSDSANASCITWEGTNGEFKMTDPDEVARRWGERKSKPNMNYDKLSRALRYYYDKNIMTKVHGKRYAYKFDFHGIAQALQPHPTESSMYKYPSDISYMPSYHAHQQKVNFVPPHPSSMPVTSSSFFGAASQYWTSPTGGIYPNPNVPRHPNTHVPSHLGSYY
# Outline: (§1)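 Pools were built from human transcription factors expressed in yeast as GST fusions, captured on glutathione beads and DNA-barcoded, along with a tag-only sample. Incubation with 200 nmole of a 16-mer random double-stranded DNA library lasted 30 min at room temperature in Tris/NaCl/DTT/glycerol buffer, and was followed by washing, 0.1% formaldehyde crosslinking, proximity ligation, PCR amplification and Illumina NextSeq500 sequencing. Binding signal is the quotient of each hexamer's read frequency for a factor and its frequency for the tag-only sample.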
# ELK1 = target: T2, ELK1 (Homo sapiens, UniProt P19419 1-428); conditions: protein: recombinant; tags: N-terminal GST; dsDNA, one strand shown
# T2 sequence: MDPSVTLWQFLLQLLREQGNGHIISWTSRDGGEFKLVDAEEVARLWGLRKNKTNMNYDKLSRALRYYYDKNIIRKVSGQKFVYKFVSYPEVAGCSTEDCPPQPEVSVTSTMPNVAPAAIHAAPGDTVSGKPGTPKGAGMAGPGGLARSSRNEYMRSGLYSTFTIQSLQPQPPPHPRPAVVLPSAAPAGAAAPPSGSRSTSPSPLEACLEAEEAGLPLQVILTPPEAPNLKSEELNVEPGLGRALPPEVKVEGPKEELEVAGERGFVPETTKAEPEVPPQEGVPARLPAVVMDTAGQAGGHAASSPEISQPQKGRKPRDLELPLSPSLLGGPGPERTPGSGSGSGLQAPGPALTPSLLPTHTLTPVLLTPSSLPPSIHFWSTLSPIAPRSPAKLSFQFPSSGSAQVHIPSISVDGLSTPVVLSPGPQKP
# Outline: as §1
# GABPA = target: T3, GABPA (Homo sapiens, UniProt Q06546 1-454); conditions: protein: recombinant; tags: N-terminal GST; dsDNA, one strand shown
# T3 sequence: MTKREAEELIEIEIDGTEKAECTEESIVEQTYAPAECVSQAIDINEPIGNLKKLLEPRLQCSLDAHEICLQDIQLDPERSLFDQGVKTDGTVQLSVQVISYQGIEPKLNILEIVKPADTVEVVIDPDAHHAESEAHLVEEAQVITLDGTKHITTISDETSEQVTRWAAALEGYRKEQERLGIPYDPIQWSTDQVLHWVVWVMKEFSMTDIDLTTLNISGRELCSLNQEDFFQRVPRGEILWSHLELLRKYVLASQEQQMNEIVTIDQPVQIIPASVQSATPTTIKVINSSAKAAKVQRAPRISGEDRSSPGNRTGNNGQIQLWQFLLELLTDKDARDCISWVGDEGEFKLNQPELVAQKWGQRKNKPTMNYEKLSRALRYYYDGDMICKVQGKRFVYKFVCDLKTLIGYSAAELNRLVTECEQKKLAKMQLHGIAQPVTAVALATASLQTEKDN
# Outline: as §1
# ERG = target: T4, ERG (Homo sapiens, UniProt P11308 1-479); conditions: protein: recombinant; tags: N-terminal GST; dsDNA, one strand shown
# T4 sequence: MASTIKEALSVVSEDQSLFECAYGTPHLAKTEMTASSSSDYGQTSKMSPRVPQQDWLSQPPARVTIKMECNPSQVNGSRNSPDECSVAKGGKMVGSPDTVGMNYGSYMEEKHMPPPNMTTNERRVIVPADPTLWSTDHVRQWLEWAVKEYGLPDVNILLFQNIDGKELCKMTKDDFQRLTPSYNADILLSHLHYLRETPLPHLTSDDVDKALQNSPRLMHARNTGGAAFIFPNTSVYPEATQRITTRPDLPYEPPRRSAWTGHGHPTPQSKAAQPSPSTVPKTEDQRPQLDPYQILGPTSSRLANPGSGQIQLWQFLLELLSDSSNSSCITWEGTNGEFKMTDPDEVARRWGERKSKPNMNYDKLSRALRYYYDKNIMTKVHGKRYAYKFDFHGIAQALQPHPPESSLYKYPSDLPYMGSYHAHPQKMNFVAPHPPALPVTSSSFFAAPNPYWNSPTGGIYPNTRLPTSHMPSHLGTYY
# Outline: as §1
# ELF1 = ELF1 (Homo sapiens, UniProt P32519 1-619); conditions: protein: recombinant; tags: N-terminal GST; dsDNA, one strand shown
# Outline: as §1
# EHF = target: T5, EHF (Homo sapiens, UniProt Q9NZC4 1-300); conditions: protein: recombinant; tags: N-terminal GST; dsDNA, one strand shown
# T5 sequence: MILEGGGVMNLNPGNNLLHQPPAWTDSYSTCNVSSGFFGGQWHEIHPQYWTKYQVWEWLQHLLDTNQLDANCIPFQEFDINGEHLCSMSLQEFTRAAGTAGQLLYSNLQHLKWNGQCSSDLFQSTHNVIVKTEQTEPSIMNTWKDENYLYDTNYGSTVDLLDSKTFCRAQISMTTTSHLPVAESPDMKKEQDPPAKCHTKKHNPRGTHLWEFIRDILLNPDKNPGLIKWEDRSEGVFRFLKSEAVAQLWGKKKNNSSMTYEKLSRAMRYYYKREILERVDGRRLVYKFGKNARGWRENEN
# Outline: as §1
# SPI1 = SPI1 (Homo sapiens, UniProt P17947 1-270); conditions: protein: recombinant; tags: N-terminal GST; dsDNA, one strand shown
# Outline: as §1
# SPIB = SPIB (Homo sapiens, UniProt Q01892 1-262); conditions: protein: recombinant; tags: N-terminal GST; dsDNA, one strand shown
# Outline: as §1
# ELK3 = target: T6, ELK3 (Homo sapiens, UniProt P41970 1-407); conditions: protein: recombinant; tags: N-terminal GST; dsDNA, one strand shown
# T6 sequence: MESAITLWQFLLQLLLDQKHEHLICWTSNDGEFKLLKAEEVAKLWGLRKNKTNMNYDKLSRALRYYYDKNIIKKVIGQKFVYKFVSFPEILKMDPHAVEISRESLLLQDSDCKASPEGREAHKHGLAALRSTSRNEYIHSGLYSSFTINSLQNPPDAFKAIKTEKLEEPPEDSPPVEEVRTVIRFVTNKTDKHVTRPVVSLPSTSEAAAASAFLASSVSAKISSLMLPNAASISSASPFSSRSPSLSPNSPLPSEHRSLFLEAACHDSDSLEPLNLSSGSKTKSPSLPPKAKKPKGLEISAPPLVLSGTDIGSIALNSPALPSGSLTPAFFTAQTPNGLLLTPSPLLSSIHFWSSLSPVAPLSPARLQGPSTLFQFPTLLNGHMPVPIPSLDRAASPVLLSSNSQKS
# Outline: as §1
# FEV = target: T7, FEV (Homo sapiens, UniProt Q99581 1-238); conditions: protein: recombinant; tags: N-terminal GST; dsDNA, one strand shown
# T7 sequence: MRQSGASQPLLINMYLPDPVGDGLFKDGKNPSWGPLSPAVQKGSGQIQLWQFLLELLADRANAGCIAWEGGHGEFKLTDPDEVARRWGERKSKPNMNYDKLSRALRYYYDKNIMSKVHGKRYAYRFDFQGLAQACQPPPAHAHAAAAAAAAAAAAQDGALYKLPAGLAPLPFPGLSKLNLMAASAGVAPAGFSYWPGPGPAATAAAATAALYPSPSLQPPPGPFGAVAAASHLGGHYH
# Outline: as §1
# ETV5 = ETV5 (Homo sapiens, UniProt P41161 1-510); conditions: protein: recombinant; tags: N-terminal GST; dsDNA, one strand shown
# Outline: as §1
# HSF1 = HSF1 (Homo sapiens, UniProt Q00613 1-529); conditions: protein: recombinant; tags: N-terminal GST; chain copies: 3; dsDNA, one strand shown
# Outline: as §1
# SPIC = target: T8, SPIC (Homo sapiens, UniProt Q8N5J4 1-248); conditions: protein: recombinant; tags: N-terminal GST; dsDNA, one strand shown
# T8 sequence: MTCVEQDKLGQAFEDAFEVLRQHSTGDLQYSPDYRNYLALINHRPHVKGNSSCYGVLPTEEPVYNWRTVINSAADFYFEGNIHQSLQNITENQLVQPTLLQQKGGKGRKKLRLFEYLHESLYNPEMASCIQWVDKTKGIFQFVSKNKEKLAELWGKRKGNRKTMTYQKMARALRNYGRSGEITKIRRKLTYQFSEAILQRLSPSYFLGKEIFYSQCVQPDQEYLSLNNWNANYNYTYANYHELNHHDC
# Outline: as §1
# ELF4 = ELF4 (Homo sapiens, UniProt Q99607 1-663); conditions: protein: recombinant; tags: N-terminal GST; dsDNA, one strand shown
# Outline: as §1
# ELK4 = target: T9, ELK4 (Homo sapiens, UniProt P28324-2 1-405); conditions: protein: recombinant; tags: N-terminal GST; dsDNA, one strand shown
# T9 sequence: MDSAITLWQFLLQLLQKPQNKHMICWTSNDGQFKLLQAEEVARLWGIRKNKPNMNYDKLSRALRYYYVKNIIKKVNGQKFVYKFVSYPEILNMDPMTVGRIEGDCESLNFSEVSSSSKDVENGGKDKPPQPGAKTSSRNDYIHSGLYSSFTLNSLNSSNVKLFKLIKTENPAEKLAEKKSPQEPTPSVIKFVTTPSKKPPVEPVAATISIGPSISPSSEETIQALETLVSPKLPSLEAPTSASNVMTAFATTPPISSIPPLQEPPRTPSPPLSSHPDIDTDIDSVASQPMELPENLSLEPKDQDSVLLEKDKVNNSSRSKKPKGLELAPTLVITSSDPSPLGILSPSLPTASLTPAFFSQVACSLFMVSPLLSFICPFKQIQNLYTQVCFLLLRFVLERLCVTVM
# Outline: as §1
# ETV2 = target: T10, ETV2 (Homo sapiens, UniProt O00321 1-342); conditions: protein: recombinant; tags: N-terminal GST; dsDNA, one strand shown
# T10 sequence: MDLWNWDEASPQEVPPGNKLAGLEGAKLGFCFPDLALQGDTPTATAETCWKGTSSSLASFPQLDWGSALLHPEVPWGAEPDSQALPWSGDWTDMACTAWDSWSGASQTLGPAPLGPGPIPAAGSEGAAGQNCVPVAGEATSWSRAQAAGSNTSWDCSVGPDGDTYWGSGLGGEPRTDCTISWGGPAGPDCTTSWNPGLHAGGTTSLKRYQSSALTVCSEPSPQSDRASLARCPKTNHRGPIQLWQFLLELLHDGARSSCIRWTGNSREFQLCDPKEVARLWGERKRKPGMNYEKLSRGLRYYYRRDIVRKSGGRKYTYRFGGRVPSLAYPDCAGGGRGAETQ
# Outline: as §1
# ELF3 = target: T11, ELF3 (Homo sapiens, UniProt P78545 1-371); conditions: protein: recombinant; tags: N-terminal GST; dsDNA, one strand shown
# T11 sequence: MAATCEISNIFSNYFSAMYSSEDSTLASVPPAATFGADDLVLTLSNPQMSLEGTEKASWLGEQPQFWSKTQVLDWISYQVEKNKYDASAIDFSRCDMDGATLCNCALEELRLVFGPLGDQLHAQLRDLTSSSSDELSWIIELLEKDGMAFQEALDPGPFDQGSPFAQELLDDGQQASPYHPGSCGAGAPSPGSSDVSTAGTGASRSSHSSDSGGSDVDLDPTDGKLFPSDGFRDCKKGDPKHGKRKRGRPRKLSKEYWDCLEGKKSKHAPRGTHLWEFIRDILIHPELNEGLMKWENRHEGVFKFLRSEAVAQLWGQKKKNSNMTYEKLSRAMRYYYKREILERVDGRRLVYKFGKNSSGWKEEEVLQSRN
# Outline: as §1
# CRX = CRX (Homo sapiens, UniProt O43186 1-299); conditions: protein: recombinant; tags: N-terminal GST; dsDNA, one strand shown
# Outline: as §1
# ETV1 = ETV1 (Homo sapiens, UniProt P50549 1-477); conditions: protein: recombinant; tags: N-terminal GST; dsDNA, one strand shown
# Outline: as §1
# Sequence of SPIB (Q01892 whole entry): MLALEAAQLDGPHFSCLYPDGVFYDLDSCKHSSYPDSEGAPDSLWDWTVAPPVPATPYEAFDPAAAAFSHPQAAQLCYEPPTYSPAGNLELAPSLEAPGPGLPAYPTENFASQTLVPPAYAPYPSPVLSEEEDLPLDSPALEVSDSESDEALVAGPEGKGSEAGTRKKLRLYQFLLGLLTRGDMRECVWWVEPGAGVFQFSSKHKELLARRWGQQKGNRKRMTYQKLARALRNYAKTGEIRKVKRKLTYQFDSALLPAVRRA
# Sequence of ELF1 (P32519 whole entry): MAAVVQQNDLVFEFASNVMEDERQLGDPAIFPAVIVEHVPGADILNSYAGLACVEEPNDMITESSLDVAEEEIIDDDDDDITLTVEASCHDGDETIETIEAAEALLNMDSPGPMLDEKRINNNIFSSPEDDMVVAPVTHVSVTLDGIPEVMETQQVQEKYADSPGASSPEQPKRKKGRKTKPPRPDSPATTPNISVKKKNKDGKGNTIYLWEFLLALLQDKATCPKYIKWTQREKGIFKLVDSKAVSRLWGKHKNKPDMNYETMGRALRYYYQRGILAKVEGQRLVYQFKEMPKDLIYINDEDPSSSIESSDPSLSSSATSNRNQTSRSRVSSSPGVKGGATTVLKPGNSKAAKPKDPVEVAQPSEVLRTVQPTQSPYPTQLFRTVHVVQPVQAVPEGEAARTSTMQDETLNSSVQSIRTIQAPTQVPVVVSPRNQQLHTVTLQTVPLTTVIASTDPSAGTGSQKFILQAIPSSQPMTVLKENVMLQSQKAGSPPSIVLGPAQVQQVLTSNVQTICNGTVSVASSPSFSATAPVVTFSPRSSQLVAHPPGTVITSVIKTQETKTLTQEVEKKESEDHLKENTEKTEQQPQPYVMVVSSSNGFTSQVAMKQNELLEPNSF
# Sequence of ETV5 (P41161 whole entry): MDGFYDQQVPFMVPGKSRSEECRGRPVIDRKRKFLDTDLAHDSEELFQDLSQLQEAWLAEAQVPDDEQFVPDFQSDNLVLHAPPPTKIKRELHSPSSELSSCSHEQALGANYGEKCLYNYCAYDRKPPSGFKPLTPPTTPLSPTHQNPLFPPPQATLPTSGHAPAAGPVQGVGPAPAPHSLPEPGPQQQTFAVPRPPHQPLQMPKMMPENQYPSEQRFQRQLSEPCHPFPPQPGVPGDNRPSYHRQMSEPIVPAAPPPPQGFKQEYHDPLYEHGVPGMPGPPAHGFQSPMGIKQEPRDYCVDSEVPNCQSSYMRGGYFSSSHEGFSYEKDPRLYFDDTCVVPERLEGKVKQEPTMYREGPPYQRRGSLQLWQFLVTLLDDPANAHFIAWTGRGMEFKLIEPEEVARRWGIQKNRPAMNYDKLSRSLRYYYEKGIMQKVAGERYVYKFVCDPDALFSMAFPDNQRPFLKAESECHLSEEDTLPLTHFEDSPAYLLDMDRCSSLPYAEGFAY
# Sequence of ELF4 (Q99607 whole entry): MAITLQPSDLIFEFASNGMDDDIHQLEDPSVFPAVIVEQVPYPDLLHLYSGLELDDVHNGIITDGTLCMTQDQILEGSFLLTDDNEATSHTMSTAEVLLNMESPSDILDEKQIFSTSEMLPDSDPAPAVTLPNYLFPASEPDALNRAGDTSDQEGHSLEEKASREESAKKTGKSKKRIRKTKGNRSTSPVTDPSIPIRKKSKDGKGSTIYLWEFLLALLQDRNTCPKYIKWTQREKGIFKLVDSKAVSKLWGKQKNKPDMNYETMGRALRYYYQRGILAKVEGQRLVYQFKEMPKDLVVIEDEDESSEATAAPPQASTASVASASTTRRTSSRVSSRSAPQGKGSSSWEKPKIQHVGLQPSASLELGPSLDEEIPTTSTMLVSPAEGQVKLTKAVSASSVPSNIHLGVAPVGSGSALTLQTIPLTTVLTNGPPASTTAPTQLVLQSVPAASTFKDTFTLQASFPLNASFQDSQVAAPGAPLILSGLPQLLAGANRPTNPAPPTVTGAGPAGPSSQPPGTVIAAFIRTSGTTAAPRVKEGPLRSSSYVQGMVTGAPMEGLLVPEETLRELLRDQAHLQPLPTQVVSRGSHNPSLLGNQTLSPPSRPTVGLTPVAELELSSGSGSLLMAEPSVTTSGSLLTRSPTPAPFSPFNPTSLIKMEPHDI
# Sequence of CRX (O43186 whole entry): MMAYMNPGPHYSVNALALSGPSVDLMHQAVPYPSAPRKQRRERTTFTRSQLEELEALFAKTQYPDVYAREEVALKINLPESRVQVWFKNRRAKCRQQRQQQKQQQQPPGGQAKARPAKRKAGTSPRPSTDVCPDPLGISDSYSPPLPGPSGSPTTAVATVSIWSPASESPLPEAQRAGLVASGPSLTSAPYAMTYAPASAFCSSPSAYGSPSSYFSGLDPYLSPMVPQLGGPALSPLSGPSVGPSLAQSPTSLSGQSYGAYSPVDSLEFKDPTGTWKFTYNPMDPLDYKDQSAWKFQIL
# Sequence of ETV1 (P50549 whole entry): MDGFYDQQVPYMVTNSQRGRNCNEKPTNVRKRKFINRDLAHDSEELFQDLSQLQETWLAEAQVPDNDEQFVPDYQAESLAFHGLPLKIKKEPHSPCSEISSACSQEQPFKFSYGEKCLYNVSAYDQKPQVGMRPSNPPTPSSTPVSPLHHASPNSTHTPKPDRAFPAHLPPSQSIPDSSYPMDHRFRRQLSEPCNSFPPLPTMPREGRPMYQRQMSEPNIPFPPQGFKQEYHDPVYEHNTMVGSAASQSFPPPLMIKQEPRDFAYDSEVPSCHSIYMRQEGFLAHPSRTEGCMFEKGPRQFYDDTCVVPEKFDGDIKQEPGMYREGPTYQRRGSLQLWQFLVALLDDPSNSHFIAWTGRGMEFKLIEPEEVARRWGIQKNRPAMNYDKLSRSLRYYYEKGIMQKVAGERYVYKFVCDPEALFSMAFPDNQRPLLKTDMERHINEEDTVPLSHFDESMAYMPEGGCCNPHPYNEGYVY
# Sequence of HSF1 (Q00613 whole entry): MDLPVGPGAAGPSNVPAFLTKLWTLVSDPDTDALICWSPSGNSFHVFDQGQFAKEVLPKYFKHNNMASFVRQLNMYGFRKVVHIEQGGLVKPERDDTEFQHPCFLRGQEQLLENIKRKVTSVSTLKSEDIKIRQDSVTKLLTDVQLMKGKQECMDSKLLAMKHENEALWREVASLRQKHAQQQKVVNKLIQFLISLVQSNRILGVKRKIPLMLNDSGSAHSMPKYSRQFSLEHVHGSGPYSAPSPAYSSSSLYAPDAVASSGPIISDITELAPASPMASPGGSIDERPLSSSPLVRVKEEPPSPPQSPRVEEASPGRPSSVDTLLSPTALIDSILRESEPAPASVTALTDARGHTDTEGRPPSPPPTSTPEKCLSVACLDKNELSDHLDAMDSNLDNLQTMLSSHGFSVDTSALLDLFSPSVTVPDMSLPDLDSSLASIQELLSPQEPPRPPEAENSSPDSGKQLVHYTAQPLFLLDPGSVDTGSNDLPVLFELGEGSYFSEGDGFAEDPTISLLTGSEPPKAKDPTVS
sequence,measurement,setting,value
ACGATA,binding signal,FLI1,"1.19 fold enrichment (6-mer frequency, TF over GST control)"
same,binding signal,ELK1,"1.12 fold enrichment (6-mer frequency, TF over GST control)"
same,binding signal,GABPA,"1.23 fold enrichment (6-mer frequency, TF over GST control)"
same,binding signal,ERG,"1.14 fold enrichment (6-mer frequency, TF over GST control)"
same,binding signal,ELF1,"1.19 fold enrichment (6-mer frequency, TF over GST control)"
same,binding signal,EHF,"1.15 fold enrichment (6-mer frequency, TF over GST control)"
same,binding signal,SPI1,"1.09 fold enrichment (6-mer frequency, TF over GST control)"
same,binding signal,SPIB,"1.23 fold enrichment (6-mer frequency, TF over GST control)"
same,binding signal,ELK3,"1.16 fold enrichment (6-mer frequency, TF over GST control)"
same,binding signal,FEV,"1.12 fold enrichment (6-mer frequency, TF over GST control)"
same,binding signal,ETV5,"1.16 fold enrichment (6-mer frequency, TF over GST control)"
same,binding signal,HSF1,"1.17 fold enrichment (6-mer frequency, TF over GST control)"
same,binding signal,SPIC,"1.38 fold enrichment (6-mer frequency, TF over GST control)"
same,binding signal,ELF4,"1.22 fold enrichment (6-mer frequency, TF over GST control)"
same,binding signal,ELK4,"1.18 fold enrichment (6-mer frequency, TF over GST control)"
same,binding signal,ETV2,"1.22 fold enrichment (6-mer frequency, TF over GST control)"
same,binding signal,ELF3,"1.04 fold enrichment (6-mer frequency, TF over GST control)"
same,binding signal,CRX,"1.26 fold enrichment (6-mer frequency, TF over GST control)"
same,binding signal,ETV1,"1.15 fold enrichment (6-mer frequency, TF over GST control)"
